Records with an inconclusive call do not appear. Calls of active or inactive are those of the source. Calls follow the shape of the dose curve; as a rule, active = well fitted cell-killing curve with a large enough effect; inconclusive = small, poorly fitted or top-dose-only effect, or effect the other way; inactive = no such curve, though single readings can be large or run the other way.
experiment: qHTS of pediatric cancer cell lines to identify multiple opportunities for drug repurposing: Confirmatory screen for NB-EBc1 cells (AID 1347115); conditions: NB-EBc1 neuroblastoma cells, viability (cytotoxicity); series mostly up to 45.9 µM;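 also: cells exposed to compound for 48 h before the viability read; nearly all actives have a fitted effect of over 45% in size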
Description: Drug repurposing or repositioning has been offered as a strategy for drug development in oncology programs. This approach has special potential for childhood cancers and other rare or orphan diseases, where the expected return on new drug development has been a disincentive to pharmaceuticals.
In this project we exploit the poly-pharmacology of drugs to discover new indications via phenotypic screening of a panel of 19 well-characterized cell lines derived from solid tumors seen in children and adolescents. The goal is to identify approved drugs with previously unrecognized anticancer properties that has the potential to reveal new mechanisms and biological processes involved in carcinogenesis or drug resistance. We employed a titration-based paradigm (quantitative high-throughput screening or qHTS), where all compounds were tested at multiple concentrations for their effect on cell viability. Concentration-response curves (CRCs) were derived directly from the primary screen, and both potency and efficacy values were used to identify compounds with robust bioactivity profiles. We screened the NIH Chemical Genomics Center (NCGC) Pharmaceutical Collection (NPC) and Mechanism Interrogation Plate (MIPE) small molecule collections of approved and investigational compounds against these cell lines; and measured metabolically active cells after 48 hours of compound treatment as a proxy for cell viability.
Assay Submitter: Nathalia J. Martinez, National Center for Advancing Translational Sciences, National Institutes of Health, Rockville, MD, USA; email: natalia.martinez@nih.gov
[1] Shen, M et al. Quantitative high-throughput phenotypic screening of pediatric cancer cell lines identifies multiple opportunities for drug repurposing. Oncotarget 2017 Dec 19;9(4):4758-4772. PMID 29435139.
The cells were obtained from University of North Carolina (UNC), Pediatric Preclinical Testing Program (PPT), and Coriell Institute (CI).
qHTS cell viability assay:
Cells were assayed in growth media at a density of 500-1,000 cells/well. Five microliters of cells were dispensed into 1,536-well, white, solid-bottom, TC-treated plates (Greiner Bio One) using a multidrop dispenser and incubated at 37 degrees C, 5% CO2, under a humidified atmosphere for 5 hours. Twenty-three nanoliters of compounds and controls (neutral control DMSO or positive control bortezomib at final concentration of 2.3 µM) were subsequently transferred by Kalypsys pintool. For primary screens, the MIPE collection was tested at 11-point dilutions (final concentrations range from 0.78 nM to 46 µM) and the NPC collection at 8-point dilutions (final concentrations range from 0.59 nM to 46 µM). Compounds tested in follow-up screens were assayed at 11-point dilutions. Cells were incubated for 48 hours, followed by addition of 3 µL of CellTiter-Glo (Promega). After a 15 min incubation at room temperature, samples were analyzed for luminescence intensity using a ViewLux High-throughput CCD imager equipped with clear filters.
Potency is read from the fitted curve at half-maximal effect.

Row | SMILES | Potency
1 | Cc1cnc(Nc2ccc(F)cc2Cl)nc1-c1c[nH]c(C(=O)N[C@H](CO)c2cccc(Cl)c2)c1 | inactive
2 | CCCCc1nc2cc(C=CC(=O)NO)ccc2n1CCN(CC)CC | 3.29 µM (active)
3 | CN(C)Cc1c(C(=O)NCCOc2ccc(C(=O)NO)cc2)oc2ccccc12 | 1.85 µM (active)
4 | Cc1c(NC(=O)OC[C@@H]2COCCN2)cn2ncnc(Nc3ccc4c(cnn4Cc4cccc(F)c4)c3)c12 | inactive
5 | C[C@@H](Oc1cc(-n2cnc3ccc(CN4CCN(C)CC4)cc32)sc1C(N)=O)c1ccccc1C(F)(F)F | 0.24 µM (active)
6 | CNC(=O)CN1CCC(Oc2cc3c(Nc4cccc(Cl)c4F)ncnc3cc2OC)CC1 | 4.65 µM (active)
7 | CCN1CCN(Cc2ccc(-c3cc4c(N[C@H](C)c5ccccc5)ncnc4[nH]3)cc2)CC1 | 38 µM (active)
8 | COc1cc2c(Oc3ccc(-c4cnc(Nc5ccc(F)cc5)n(C)c4=O)cc3F)ccnc2cc1OCCCN1CCOCC1 | 18.5 µM (active)
9 | CC1(C)O[C@@H]2C[C@@H]3[C@H]4C[C@@H](F)C5=CC(=O)C=C[C@]5(C)[C@@]4(F)[C@@H](O)C[C@]3(C)[C@]2(C(=O)CO)O1 | 11.7 µM (active)
10 | CC(C)(C)c1cc(C(C)(C)C)c(NC(=O)c2c[nH]c3ccccc3c2=O)cc1O | 16.5 µM (active)
11 | C=CC(=O)Nc1cccc(Oc2nc(Nc3ccc(N4CCN(C)CC4)cc3OC)ncc2Cl)c1 | inactive
12 | Nc1ncnc2c1c(-c1cnc3[nH]ccc3c1)nn2C1CCCC1 | 10.4 µM (active)
13 | CN(C)CC(C)(C)CNc1nn2c(-c3ccccc3)nnc2cc1C1CCC1 | inactive
14 | CC1(C)CCC(c2ccc(Cl)cc2)=C(CN2CCN(c3ccc(C(=O)NS(=O)(=O)c4ccc(N[C@H](CCN5CCOCC5)CSc5ccccc5)c(S(=O)(=O)C(F)(F)F)c4)cc3)CC2)C1 | inactive
15 | Cc1ccc(NC(=O)C2(c3ccc4c(c3)OC(F)(F)O4)CC2)nc1-c1cccc(C(=O)O)c1 | inactive
16 | O=C(O)c1ccc2cc(-c3ccc(O)c(C45CC6CC(CC(C6)C4)C5)c3)ccc2c1 | 0.737 µM (active)
17 | C=CC(=O)N1CCC[C@@H](n2nc(-c3ccc(Oc4ccccc4)cc3)c3c(N)ncnc32)C1 | 9.27 µM (active)
18 | CC(NCc1ccc2c(c1)nc(NC(=O)c1ccc(-c3cn[nH]c3)s1)n2CC(C)(C)O)C(C)(C)C (stereo not given) | 0.827 µM (active)
19 | CC[C@@H]1C(=O)N(C)c2cnc(Nc3ccc(C(=O)NC4CCN(C)CC4)cc3OC)nc2N1C1CCCC1 | 3.29 µM (active)
20 | O=c1[nH]nc(Sc2ncc([N+](=O)[O-])s2)n1-c1ccc2c(c1)OCCO2 | 7.37 µM (active)

Row | SMILES | Potency
21 | Cc1c(C)n(Cc2ccc(-c3ccccc3C(=O)O)cc2)c2ccc(C(=O)N[C@@H](C)c3ccc([N+](=O)[O-])cc3)cc12 | inactive
22 | O=C(C=Cc1cccnc1)NCCCCC1CCN(C(=O)c2ccccc2)CC1 | inactive
23 | CC[C@@H]1C(=O)N(C)c2cnc(Nc3ccc(C(=O)NC4CCC(N5CCN(CC6CC6)CC5)CC4)cc3OC)nc2N1C(C)C (stereo not given in full) | inactive
24 | COC(=O)[C@]12CCC(C)(C)C[C@@H]1[C@@H]1C(=O)C=C3[C@@]4(C)C=C(C#N)C(=O)C(C)(C)[C@@H]4CC[C@@]3(C)[C@]1(C)CC2 | 5.85 µM (active)
25 | CCC1=C[C@@H]2CN(C1)Cc1c([nH]c3ccccc13)[C@@](C(=O)OC)(c1cc3c(cc1OC)N(C)[C@@H]1[C@@](O)(C(=O)OC)[C@H](OC(C)=O)[C@]4(CC)C=CCN5CC[C@]31[C@@H]54)C2 | inactive
26 | OCCCNc1cc(-c2ccnc(Nc3cccc(Cl)c3)n2)ccn1 | inactive
27 | Cn1c2ccccc2c2c3c(c4c5ccccc5n(CCC#N)c4c21)CNC3=O | 23.3 µM (active)
28 | C=CC(=O)Nc1cc2c(Nc3ccc(F)c(Cl)c3)ncnc2cc1C#CC(C)(C)N1CCN(C)CC1 | 15.1 µM (active)
29 | COCCn1c2c([n+](Cc3cnccn3)c1C)C(=O)c1ccccc1C2=O | 1.04 µM (active)
30 | COc1ccc(-c2cc3c(C)nc(N)nc3n(C3CCC(OCCO)CC3)c2=O)cn1 (stereo not given) | inactive
31 | NC(=O)Nc1cc(-c2cccc(F)c2)sc1C(=O)N[C@H]1CCCNC1 | 1.65 µM (active)
32 | Cc1c(Cn2c(C)nc3c(C(=O)O)cc(N4CCOCC4)cc32)cccc1C(F)(F)F | inactive
33 | O=C(Nc1cc(C(F)(F)F)cc(C(F)(F)F)c1)c1cc(Cl)ccc1O | 2.93 µM (active)
34 | COc1cccc2nc(-c3cccs3)nc(NN3C(=O)C=C(C)C3=O)c12 | 2.08 µM (active)
35 | CC=CC1=C(C(=O)O)N2C(=O)[C@H](NC(=O)[C@H](N)c3ccc(O)cc3)[C@@H]2SC1 | inactive
36 | CCc1c2c(nc3ccc(O)cc13)-c1cc3c(c(=O)n1C2)COC(=O)[C@]3(O)CC | 0.001 µM (active)
37 | CC1=C(CO)C(=O)O[C@@H]([C@@H](C)[C@H]2CC[C@H]3[C@@H]4C[C@H]5O[C@]56[C@@H](O)C=CC(=O)[C@]6(C)[C@@H]4CC[C@]23C)C1 | inactive
38 | CC(C)(C)NC(=O)[C@H]1CN(Cc2cccnc2)CCN1C[C@@H](O)C[C@@H](Cc1ccccc1)C(=O)N[C@H]1c2ccccc2C[C@H]1O | inactive
39 | C=C1C(=CC=C2CCC[C@]3(C)[C@@H]([C@H](C)C=C[C@H](C)C(C)C)CC[C@@H]23)C[C@@H](O)C[C@@H]1O | 4.14 µM (active)
40 | COc1c(OCCCN2CCOCC2)ccc2c3n(c(=NC(=O)c4cnc(N)nc4)nc12)CCN3 | 2.57 µM (active)
